Measured values: PubChem BioAssay AID1159580 (chemical genetic matrix, 2015)
Where “and” joins values, the source holds several entries; their conditions need not be identical. Equal values may be shown once. Screen size: about 5,500 compounds; about 2,000 (36%) were called active. About 18% were inconclusive and are not listed. Cut-off read from the data, not from the text of the source: active = normalized growth mostly below about 0.91 (no sharp cut-off); inconclusive = no clear call, values can overlap the other calls; inactive = mostly above about 0.92. The list shows a part of the results.

Experiment: chemical genetic growth profiling, strain panel (AID 1159580);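 note: tested at 20 µM; growth read once vehicle control cultures reached saturation at 30 °C; 1 = growth at the plate median or of vehicle wells; lower values mean less growth of the strain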
Conditions: S. cerevisiae deletion strains, growth OD

Measured: normalized growth

Nc1ccc(C(=O)O)cc1
inactive: locus YAL021C, strain ccr4, stronger effect = lower value 0.984 | locus YAL026C, strain drs2, stronger effect = lower value 1.01 | locus YAL030W, strain snc1, stronger effect = lower value 1.01 | locus YBL061C, strain skt5, stronger effect = lower value 1.02 | locus YBR009C, strain hhf1, stronger effect = lower value 0.993 | locus YBR021W, strain FUR4, stronger effect = lower value 1.01 | locus YBR023C, strain chs3, stronger effect = lower value 1.03 | locus YBR171W, strain sec66, stronger effect = lower value 1.02 | locus YBR229C, strain ROT2, stronger effect = lower value 0.996 | locus YBR231C, strain swc5, stronger effect = lower value 1.04 | locus YBR279W, strain paf1, stronger effect = lower value 1.02 | locus YCL011C, strain gbp2, stronger effect = lower value 1.01 | locus YCL016C, strain dcc1, stronger effect = lower value 1.03 | locus YCL029C, strain bik1, stronger effect = lower value 1.01 | locus YCL061C, strain MRC1, stronger effect = lower value 1.02 | locus YCL069W, strain vba3, stronger effect = lower value 1.01 | locus YCR088W, strain abp1, stronger effect = lower value 1.01 | locus YDL005C, strain med2, stronger effect = lower value 1.02 | locus YDL035C, strain GPR1, stronger effect = lower value 1.01 | locus YDL040C, strain nat1, stronger effect = lower value 1.02 | locus YDL074C, strain BRE1, stronger effect = lower value 1.03 | locus YDL101C, strain DUN1, stronger effect = lower value 1.02 | locus YDL134C, strain PPH21, stronger effect = lower value 1.01 | locus YDL185W, strain tfp1, stronger effect = lower value 1.03 | locus YDL192W, strain arf1, stronger effect = lower value 1.01 | locus YDR001C, strain nth1, stronger effect = lower value 1 | locus YDR069C, strain doa4, stronger effect = lower value 1.04 | locus YDR101C, strain arx1, stronger effect = lower value 0.996 | locus YDR137W, strain rgp1, stronger effect = lower value 1.01 | locus YDR159W, strain sac3, stronger effect = lower value 1 | locus YDR162C, strain NBP2, stronger effect = lower value 1.02 | locus YDR195W, strain ref2 1.04 | locus YDR297W, strain sur2, stronger effect = lower value 1.02 | locus YDR318W, strain mcm21, stronger effect = lower value 1.01 | locus YDR334W, strain swr1, stronger effect = lower value 1.01 | locus YDR335W, strain msn5, stronger effect = lower value 1.02 | locus YDR388W, stronger effect = lower value 1.01 | locus YDR392W, strain spt3, stronger effect = lower value 0.972 | locus YDR502C, strain sam2, stronger effect = lower value 1.01 | locus YEL003W, strain gim4, stronger effect = lower value 1.02 | locus YEL037C, strain rad23, stronger effect = lower value 1.01 | locus YEL061C, strain CIN8 (second series), stronger effect = lower value 1.02 | locus YEL061C, strain CIN8, stronger effect = lower value 1 | locus YER015W, strain faa2, stronger effect = lower value 1.04 | locus YER016W, strain bim1, stronger effect = lower value 0.987 | locus YER110C, stronger effect = lower value 1.02 | locus YER111C, strain swi4, stronger effect = lower value 1.03 | locus YER155C, strain BEM2 (second series), stronger effect = lower value 1.04 | locus YER155C, strain BEM2, stronger effect = lower value 0.994 | locus YER167W, strain BCK2, stronger effect = lower value 1.01 | locus YFR010W, strain ubp6, stronger effect = lower value 1.02 | locus YGL078C, strain dbp3, stronger effect = lower value 1 | locus YGL086W, strain mad1, stronger effect = lower value 1 | locus YGL167C, strain pmr1, stronger effect = lower value 1.02 | locus YGL173C, strain kem1, stronger effect = lower value 1.03 | locus YGL227W, strain vid30, stronger effect = lower value 1 | locus YGL240W, strain doc1, stronger effect = lower value 1.03 | locus YGL248W, strain PDE1, stronger effect = lower value 1 | locus YGL253W, strain hxk2, stronger effect = lower value 1.01 | locus YGR078C, strain PAC10, stronger effect = lower value 1 | locus YGR135W, strain pre9, stronger effect = lower value 1.02 | locus YGR252W, strain gcn5, stronger effect = lower value 1.04 | locus YHR027C, strain rpn1, stronger effect = lower value 1.02 | locus YHR030C, strain SLT2, stronger effect = lower value 0.999 and 1.11 | locus YHR079C, strain IRE1 (second series), stronger effect = lower value 1.01 | locus YHR079C, strain IRE1, stronger effect = lower value 1.01 | locus YHR094C, strain hxt1, stronger effect = lower value 1.01 | locus YHR129C, strain ARP1, stronger effect = lower value 1 | locus YHR142W, strain chs7, stronger effect = lower value 0.988 | locus YHR200W, strain rpn10, stronger effect = lower value 1.02 | locus YIL066C, strain RNR3, stronger effect = lower value 1.01 | locus YIL073C, strain SPO22, stronger effect = lower value 1.03 | locus YIL125W, strain kgd1, stronger effect = lower value 1.01 | locus YIR030C, strain dcg1, stronger effect = lower value 1.02 | locus YJL092W, strain hpr5, stronger effect = lower value 1.02 | locus YJL095W, strain BCK1 (second series), stronger effect = lower value 1 | locus YJL095W, strain BCK1, stronger effect = lower value 1.04 and 1.01 | locus YJL115W, strain asf1, stronger effect = lower value 1.02 | locus YJL129C, strain trk1, stronger effect = lower value 1.02 | locus YJL134W, strain LCB3, stronger effect = lower value 1 | locus YJL154C, strain vps35, stronger effect = lower value 1.03 | locus YJL164C, strain tpk1, stronger effect = lower value 1 | locus YJL166W, strain qcr8, stronger effect = lower value 1.06 | locus YJL168C, strain set2, stronger effect = lower value 1.01 | locus YJL187C, strain SWE1 (second series), stronger effect = lower value 1.03 | locus YJL187C, strain SWE1, stronger effect = lower value 1.02 | locus YJR043C, strain POL32, stronger effect = lower value 0.996
